{"source": "PubChem BioAssay (NCI)", "note": "Compounds without any hit were thinned out: in the full panel of roughly 83,000, 20% have a hit.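 Growth was measured after 48 h exposure to one concentration of compound in 96-well plates. Values under 10 count as active.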 A number with no mark means an inactive call. Calls of active or inactive are those of the source.", "data": [{"tested_on": "LOX IMVI melanoma", "assay": "NCI-60 one-dose screen, 48 h (100 = growth as untreated, 0 = no growth, -100 = all killed)", "settings": "10 µM unless noted", "values": [{"smiles": "CC(=O)[C@@H]1CC[C@]2(C(N)=O)CC[C@]3(C)[C@H](CC[C@@H]4[C@@]5(C)CCCNC(C)(C)[C@@H]5CC[C@]43C)[C@@H]12", "growth": "84.4%"}, {"smiles": "Oc1c(Cl)cc(Cl)c(Cl)c1CNCCNCc1c(O)c(Cl)cc(Cl)c1Cl", "growth": "6.53% (active)"}, {"smiles": "O=C1Nc2cc(Cl)ccc2/C1=C\\c1c(-c2ccc(F)cc2)nc2ccccn12", "growth": "11.1%"}, {"smiles": "O=C(NO)c1ccc(-n2nc(-c3ccccc3)c3ccccc32)cc1", "growth": "24.8%"}, {"smiles": "O=C(CNCCN1CCOCC1)N1c2cccc3cccc(c23)N(C(=O)CNCCN2CCOCC2)C1c1cn(-c2ccccc2)nc1-c1cccc([N+](=O)[O-])c1", "growth": "53.9%"}, {"smiles": "O=C1c2cccc3c(-c4ccc5c(c4)ncn5C4CCCCC4)ccc(c23)C(=O)N1CCO", "growth": "87.4%"}, {"smiles": "CC(=O)Oc1ccc(/C=N/NC(N)=S)nc1", "growth": "47.7%"}, {"smiles": "NC(=S)N1N=C(c2ccccc2)CC1c1cn(-c2ccccc2)nc1-c1ccc(OCc2ccccc2)cc1", "note": "(configuration not stated)", "growth": "99.3%"}, {"smiles": "Cc1ccc(-c2nc3ccccn3c2/C=C2/C(=O)Nc3cc(Cl)ccc32)cc1", "growth": "53.8%"}, {"smiles": "Clc1ccc(-c2ccc(CNCC3CCNCC3)o2)c(-c2ccccc2)c1", "growth": "-86.7% (active)"}, {"smiles": "CC(=O)[C@H]1CCC/C=C/[C@@H]2C[C@H](O)C[C@H]2[C@H](O)/C=C/C(=O)O1", "growth": "-63% (active)"}, {"smiles": "CCOC(=O)c1cc(C(=O)c2ccc(Br)cc2)n2ccc(/C=C/c3cc[n+](CC(=O)c4ccc(OC)cc4)cc3)cc12", "growth": "81%"}, {"smiles": "COc1ccc(/C=C/c2nc(Nc3ccc(S(=O)(=O)Nc4nc(C)cc(C)n4)cc3)c3ccccc3n2)cc1", "growth": "26.3%"}, {"smiles": "Cc1ccc(C(=O)/C(=C/c2ccc([N+](=O)[O-])cc2)SCc2ccc(Cl)cc2)cc1", "growth": "0.133% (active)"}, {"smiles": "O=C1c2c(c3c4cccc(F)c4[nH]c3c3ccc4ccccc4c23)C(=O)N1O", "growth": "18.4%"}, {"smiles": "COc1ccc(C(=O)C2C(C#N)C(C#N)C3C=Cc4ccccc4N32)cc1", "note": "(configuration not stated)", "growth": "43.5%"}, {"smiles": "CCOC(=O)CC1CSC(N/N=C/c2ccc(-n3cccn3)cc2)=N1", "note": "(configuration not stated)", "growth": "97.4%"}, {"smiles": "CC(C)N1C(=O)/C(=C2\\SC(=S)N(C(C)C)C2=O)SC1=S", "growth": "90%"}, {"smiles": "CC(C)(C)[Si](C)(C)OC1[C@@H](O[Si](C)(C)C(C)(C)C)[C@@H](CNC(=O)NC(=O)CCl)O[C@H]1n1cnc2c(NC(=O)Nc3ccccc3)ncnc21", "note": "(some centres not stated)", "growth": "-88.1% (active)"}, {"smiles": "COc1ccc(-c2nc3sccn3c2/C=C/C(=O)c2ccc3c(c2)OCO3)cc1", "growth": "38.4%"}, {"smiles": "O=C1c2ccccc2C(=O)c2c([N+](=O)[O-])ccc(Cl)c21", "growth": "55.4%"}, {"smiles": "COc1ccc(/C=C/c2nc(Nc3cccc(NC(C)=O)c3)c3ccccc3n2)cc1", "growth": "59.3%"}, {"smiles": "Cc1ccc(-n2nc3c(c(C#N)c2=O)CC(c2ccccc2[N+](=O)[O-])C([N+](=O)[O-])=C3O)cc1", "note": "(configuration not stated)", "growth": "82.9%"}, {"smiles": "COc1cc(OC)cc(C(=O)C[n+]2cccc3cc[nH]c32)c1", "growth": "93.8%"}]}, {"tested_on": "SK-MEL-28 melanoma", "assay": "NCI-60 one-dose screen, 48 h (100 = growth as untreated, 0 = no growth, -100 = all killed)", "settings": "10 µM unless noted", "values": [{"smiles": "COc1ccc(/C=C/c2nc(Nc3ccc(S(=O)(=O)Nc4cc(C)on4)cc3)c3ccccc3n2)cc1", "growth": "91.7%"}, {"smiles": "NS(=O)(=O)c1ccc(CCN2C(=O)c3cc(Cl)c(Cl)cc3C2=O)cc1", "growth": "110%"}, {"smiles": "C/C=C(\\C)C(=O)NC1=CC[C@@]2(C)C(=CCC3C2CC[C@@]2(C)C3CC[C@@H]2C(C)N(C)C)C1=O", "note": "(some centres not stated)", "growth": "-66.5% (active)"}, {"smiles": "O=c1c2c(c(=O)n1O)c1c3ccc[nH]c3nc1c1nc3[nH]cccc3c12", "growth": "96.2%"}, {"smiles": "Cc1ccc(C(=O)/C(=C\\c2ccc([N+](=O)[O-])cc2)S(=O)Cc2ccc(F)cc2)cc1", "note": "(configuration not stated)", "growth": "17.3%"}, {"smiles": "O=C(Nc1ncc(Cc2cc(Cl)ccc2Cl)s1)c1cccs1", "growth": "63.7%"}, {"smiles": "O=C(C[n+]1cccc2ccccc21)c1ccc(O)c(O)c1", "growth": "84.7%"}, {"smiles": "OCc1cnccc1NCCCCOc1ccc(Oc2ccccc2)cc1", "growth": "70.2%"}, {"smiles": "Oc1cccc(CCc2ccc(Oc3cc(CCc4cccc(O)c4)cc(O)c3O)cc2)c1", "growth": "88.6%"}, {"smiles": "CC/C(=C\\c1ccc(OC)cc1)C(=O)c1ccc(OC)cc1", "growth": "106%"}, {"smiles": "CN1C(N2CCN(S(=O)(=O)c3ccccc3)CC2)=NS(=O)(=O)c2ccccc21", "growth": "103%"}, {"smiles": "O=C1Nc2ccc(F)cc2/C1=C\\c1c(-c2ccccc2)nc2ccccn12", "growth": "85.1%"}, {"smiles": "O=C(Cn1c(C(=O)c2ccccc2)nc2ccccc21)c1ccc(F)cc1", "growth": "54%"}, {"smiles": "COc1ccc(C(=O)c2nc3ccccc3n2CC(=O)c2ccc(Cl)cc2)cc1", "growth": "45.5%"}, {"smiles": "CC(=O)[C@@H]1CC[C@]2(C(N)=O)CC[C@]3(C)[C@H](CC[C@@H]4[C@@]5(C)CCCNC(C)(C)[C@@H]5CC[C@]43C)[C@@H]12", "growth": "95.8%"}, {"smiles": "Oc1c(Cl)cc(Cl)c(Cl)c1CNCCNCc1c(O)c(Cl)cc(Cl)c1Cl", "growth": "21.4%"}, {"smiles": "O=C1Nc2cc(Cl)ccc2/C1=C\\c1c(-c2ccc(F)cc2)nc2ccccn12", "growth": "28.2%"}, {"smiles": "O=C(NO)c1ccc(-n2nc(-c3ccccc3)c3ccccc32)cc1", "growth": "72.5%"}, {"smiles": "O=C(CNCCN1CCOCC1)N1c2cccc3cccc(c23)N(C(=O)CNCCN2CCOCC2)C1c1cn(-c2ccccc2)nc1-c1cccc([N+](=O)[O-])c1", "growth": "64%"}, {"smiles": "O=C1c2cccc3c(-c4ccc5c(c4)ncn5C4CCCCC4)ccc(c23)C(=O)N1CCO", "growth": "116%"}, {"smiles": "CC(=O)Oc1ccc(/C=N/NC(N)=S)nc1", "growth": "65.7%"}, {"smiles": "NC(=S)N1N=C(c2ccccc2)CC1c1cn(-c2ccccc2)nc1-c1ccc(OCc2ccccc2)cc1", "note": "(configuration not stated)", "growth": "112%"}, {"smiles": "Cc1ccc(-c2nc3ccccn3c2/C=C2/C(=O)Nc3cc(Cl)ccc32)cc1", "growth": "91.8%"}, {"smiles": "Clc1ccc(-c2ccc(CNCC3CCNCC3)o2)c(-c2ccccc2)c1", "growth": "-90% (active)"}, {"smiles": "CC(=O)[C@H]1CCC/C=C/[C@@H]2C[C@H](O)C[C@H]2[C@H](O)/C=C/C(=O)O1", "growth": "-16.6% (active)"}, {"smiles": "CCOC(=O)c1cc(C(=O)c2ccc(Br)cc2)n2ccc(/C=C/c3cc[n+](CC(=O)c4ccc(OC)cc4)cc3)cc12", "growth": "106%"}, {"smiles": "COc1ccc(/C=C/c2nc(Nc3ccc(S(=O)(=O)Nc4nc(C)cc(C)n4)cc3)c3ccccc3n2)cc1", "growth": "87.4%"}, {"smiles": "Cc1ccc(C(=O)/C(=C/c2ccc([N+](=O)[O-])cc2)SCc2ccc(Cl)cc2)cc1", "growth": "90.9%"}, {"smiles": "O=C1c2c(c3c4cccc(F)c4[nH]c3c3ccc4ccccc4c23)C(=O)N1O", "growth": "58.5%"}, {"smiles": "COc1ccc(C(=O)C2C(C#N)C(C#N)C3C=Cc4ccccc4N32)cc1", "note": "(configuration not stated)", "growth": "57.6%"}, {"smiles": "CCOC(=O)CC1CSC(N/N=C/c2ccc(-n3cccn3)cc2)=N1", "note": "(configuration not stated)", "growth": "111%"}, {"smiles": "CC(C)N1C(=O)/C(=C2\\SC(=S)N(C(C)C)C2=O)SC1=S", "growth": "97.8%"}, {"smiles": "CC(C)(C)[Si](C)(C)OC1[C@@H](O[Si](C)(C)C(C)(C)C)[C@@H](CNC(=O)NC(=O)CCl)O[C@H]1n1cnc2c(NC(=O)Nc3ccccc3)ncnc21", "note": "(some centres not stated)", "growth": "-79.5% (active)"}, {"smiles": "COc1ccc(-c2nc3sccn3c2/C=C/C(=O)c2ccc3c(c2)OCO3)cc1", "growth": "105%"}, {"smiles": "O=C1c2ccccc2C(=O)c2c([N+](=O)[O-])ccc(Cl)c21", "growth": "106%"}, {"smiles": "COc1ccc(/C=C/c2nc(Nc3cccc(NC(C)=O)c3)c3ccccc3n2)cc1", "growth": "104%"}, {"smiles": "Cc1ccc(-n2nc3c(c(C#N)c2=O)CC(c2ccccc2[N+](=O)[O-])C([N+](=O)[O-])=C3O)cc1", "note": "(configuration not stated)", "growth": "98.4%"}, {"smiles": "COc1cc(OC)cc(C(=O)C[n+]2cccc3cc[nH]c32)c1", "growth": "100%"}]}]}
